Assay outcomes as filed in PubChem BioAssay.
hcDAF12 agonist = H. contortus DAF-12 nuclear receptor activators, primary screen, cell-based, luminescence, HEK293, lit1-tk-luc reporter. HEK293 hcDAF-12 lit1-tk-luc reporter; 0% DMSO, 100% Δ7-dafachronic acid. activation, % at 6.8 µM. 370,000 compounds, 1.4% hits. AID 652067, 2013;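 active means activation above the mean of all tested compounds plus 3 SD, cut at about 5.5% in these data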;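 further: 100% = response to 3 µM Δ7-dafachronic acid high control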
DAX1 inh-1 = DAX1 (NR0B1) inhibitors, primary screen, cell-based, HEK293, Gal4-DAX1, luciferase luminescence. HEK293 Gal4-DAX1 luciferase reporter. Nuclear receptor subfamily 0 group B member 1 (Homo sapiens), P51843. inhibition, % at 6.75 µM. 340,000 compounds, 0.99% hits;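 active means inhibition above the mean over all tested compounds plus 3 SD, cut at about 4.2% in these data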;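 further: 0% = DAX1-transfected cells with DMSO and 100% = empty-vector control cells with DMSO; inhibition shows as a rise in luminescence from relieved DAX1 repression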
Target sequence (P51843 207-470 limits assumed): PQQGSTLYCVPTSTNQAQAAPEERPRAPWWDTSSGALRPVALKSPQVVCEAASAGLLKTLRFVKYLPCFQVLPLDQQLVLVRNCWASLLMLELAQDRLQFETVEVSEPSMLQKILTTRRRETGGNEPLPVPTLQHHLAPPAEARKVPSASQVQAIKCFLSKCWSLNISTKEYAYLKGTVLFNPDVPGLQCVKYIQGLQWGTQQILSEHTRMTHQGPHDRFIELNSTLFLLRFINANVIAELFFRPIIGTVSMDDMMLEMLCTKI
hgDAF-12 ag = H. glycines DAF-12 receptor agonists, primary screen, cell-based, luminescence, HEK293, GAL4 fusion, UAS-luciferase. Nuclear hormone receptor DAF-12 (Heterodera glycines), GAL4 fusion. HEK293 GAL4-hgDAF12 UAS-luciferase reporter, agonist luminescence; normalized to butyrate control. activation, % at 6.8 µM. 370,000 compounds, 1.8% hits. AID 687014, 2013;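 active means activation above a cutoff set at the mean of all screened compounds plus 3 SD, cut at about 10% in these data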;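 further: 0% = DMSO wells and 100% = sodium butyrate wells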
DAX1 inh-2 = DAX1 (NR0B1) inhibitors on StAR promoter, primary screen, cell-based, luminescence, SF-1 (NR5A1), full-length DAX-1; HEK293T StAR-luciferase reporter, SF-1/DAX-1 repression relief; inhibition, % at 6.8 µM; 370,000 compounds, 1.1% hits;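 active means inhibition above the mean over all tested compounds plus 3 SD, cut at about 3.6% in these data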;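 further: 0% = DAX-1 cells with DMSO and 100% = cells lacking DAX-1 with DMSO; higher inhibition means more luminescence from relief of DAX-1 repression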
AHR activator = AHR activators, primary screen, cell-based, luminescence, luciferase reporter, human; activation, % at 5 µM; AID 2796, 2010; 320,000 compounds, 2.5% hits; AHR-responsive luciferase reporter cells; Aryl hydrocarbon receptor (Homo sapiens), P35869; in the data active means activation above about 47%;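 further: 0% = vehicle wells and 100% = reference agonist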
ssDAF12 agonist = S. stercoralis DAF-12 nuclear receptor activators, primary screen, cell-based, luminescence, HEK293, GRIP1 co-expression, lit1-tk-luc; Nuclear hormone receptor DAF-12 (Strongyloides stercoralis); HEK293 ssDAF-12/GRIP1 lit1-tk-luc reporter; % of 3 µM dafachronic acid response; activation, % at 6.8 µM; 370,000 compounds, 1% hits;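 active means activation above the mean over all tested compounds plus 3 SD, cut at about 0.9% in these data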;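 further: 0% = DMSO-only wells and 100% = 3 µM delta7-dafachronic acid wells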
LXR ag = LXR agonists, Gal4 luciferase reporter, confirmation, counter-screen for hcDAF-12 agonist project, cell-based, luminescence, HEK293, H. contortus campaign. shares compounds with hcDAF12 agonist. HEK293 Gal4-LXR tk-luc reporter, 24 h; normalized: DMSO 0%, positive control 100%. activation, % at 6.8 µM. 3,400 tested, under 10 active. AID 743027, 2013;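 active means mean percent activation of the reporter above a cutoff set as the average over tested compounds plus their standard deviation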
hcDAF12 ag = H. contortus DAF-12 receptor agonists, confirmation, cell-based, luminescence, HEK293, lit1-tk-luc, triplicate; shares compounds with hcDAF12 agonist; HEK293 hcDAF-12 lit1-tk-luc reporter; % of Δ7-dafachronic acid response; activation, % at 6.8 µM; 3,400 compounds, 61% hits; AID 743032, 2013;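 active means mean activation across triplicate tests above the threshold derived from the earlier primary screen, cut at about 5.5% in these data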;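 further: 0% = DMSO only wells and 100% = 3 µM Δ7-dafachronic acid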
* hit, by the source's call. Hits are enriched below; roughly 5.7% of the tested compounds scored in any of these assays.

How did Cc1cc(C(=O)Cn2nnc3ccccc3c2=O)c(C)n1Cc1cccs1 do in these assays?
hcDAF12 agonist: 8.4*; DAX1 inh-1: 1.6; hgDAF-12 ag: 8.4; DAX1 inh-2: 3.4; AHR activator: 4.7; ssDAF12 agonist: 0.9*; LXR ag: 1.5; hcDAF12 ag: 11.9*

What do the screens show for `COc1cccc(C(=O)NCCSCc2ccccc2Cl)c1`?
hcDAF12 agonist: -1.6; DAX1 inh-1: 0.9; hgDAF-12 ag: 4.2; DAX1 inh-2: 0.5; AHR activator: 8.5; ssDAF12 agonist: -0.2

What do the screens show for `CSc1ccc(C(=O)C2CCCN(Cc3cccc4nccnc34)C2)cc1` (configuration not stated)?
hcDAF12 agonist: -1.1; DAX1 inh-1: 0.2; hgDAF-12 ag: -1.8; DAX1 inh-2: -0.1; AHR activator: 4.8; ssDAF12 agonist: -1.5

Results for COc1cc2c(c(OC)c1OC)-c1ccc(NC(=O)c3ccc(F)cc3)c(=O)cc1[C@@H](NC(C)=O)CC2 ?
hcDAF12 agonist: 1.1; DAX1 inh-1: -0.6; hgDAF-12 ag: -1.5; DAX1 inh-2: -0.4; AHR activator: 1.5; ssDAF12 agonist: -0.2

What do the screens show for `CC(C)CCN1C(=O)c2ccccc2C1c1nnnn1Cc1ccccc1` (configuration not stated)?
hcDAF12 agonist: 0.3; hgDAF-12 ag: -1.2; DAX1 inh-2: 1.8; ssDAF12 agonist: -1.3

Results for COc1ccccc1N1C(=O)C(Cl)=C(Nc2ccccc2O)C1=O ?
hcDAF12 agonist: 7.1*; DAX1 inh-1: 1.1; hgDAF-12 ag: -0.2; DAX1 inh-2: -0.1; ssDAF12 agonist: 1.5*; LXR ag: 0.0; hcDAF12 ag: 2.6

Results for O=C1C(c2ccnc3ccccc23)=C(O)c2ccccc21 ?
hcDAF12 agonist: 26.2*; DAX1 inh-1: 1.3; hgDAF-12 ag: 16.0*; DAX1 inh-2: 3.5; AHR activator: 53.9*; ssDAF12 agonist: 3.3*; LXR ag: 1.8; hcDAF12 ag: 19.7*

How did CCOc1cc2c3c(c1)C1(C(=O)N3C(C)(C)CC2C)C(C#N)=C(N)N2C(=C1C#N)Nc1ccccc12 (configuration not stated) do in these assays?
hcDAF12 agonist: 7.2*; DAX1 inh-1: -1.3; hgDAF-12 ag: 0.6; DAX1 inh-2: -0.5; AHR activator: 58.0*; ssDAF12 agonist: -0.9; LXR ag: -0.3; hcDAF12 ag: -0.6

What do the screens show for `COc1ccc(N(C(=O)c2snc(C(N)=O)c2N)C(C(=O)NCC2CCCO2)c2ccc3ncccc3c2)cc1OC` (configuration not stated)?
hcDAF12 agonist: -2.3; DAX1 inh-1: 2.0; hgDAF-12 ag: -2.5; DAX1 inh-2: 0.3; AHR activator: -0.8; ssDAF12 agonist: -1.2

How did CCOC(=O)c1c(C)[nH]c(C)c1C(=O)CSc1nc2ccccc2c(=O)n1-c1ccc(CC)cc1 do in these assays?
hcDAF12 agonist: -2.2; DAX1 inh-1: 0.1; hgDAF-12 ag: -0.3; DAX1 inh-2: 0.1; AHR activator: 13.5; ssDAF12 agonist: 0.3

What do the screens show for `O=C(OCc1nc2ccccc2s1)c1cnccn1`?
hcDAF12 agonist: 8.2*; DAX1 inh-1: 3.0; hgDAF-12 ag: 6.8; DAX1 inh-2: 0.9; AHR activator: 13.2; ssDAF12 agonist: 0.2; LXR ag: 0.6; hcDAF12 ag: 9.8*

How did O=C(O)c1ccc(Cn2cnc3c(=O)[nH]cnc32)cc1 do in these assays?
hcDAF12 agonist: 10.2*; DAX1 inh-1: 1.2; hgDAF-12 ag: 0.9; DAX1 inh-2: 0.7; ssDAF12 agonist: 1.2*; LXR ag: -0.3; hcDAF12 ag: -1.2

How did Cc1cc(C)cc(C(=O)NC(=S)Nc2ccc3c(c2)OCCO3)c1 do in these assays?
hcDAF12 agonist: -0.2; DAX1 inh-1: 0.1; hgDAF-12 ag: 6.2; DAX1 inh-2: 0.1; AHR activator: 16.4; ssDAF12 agonist: -1.4

What do the screens show for `COc1ccccc1C(=O)Nc1ccc(Br)cc1C`?
hcDAF12 agonist: 7.0*; DAX1 inh-1: 2.3; hgDAF-12 ag: 11.1*; DAX1 inh-2: -0.4; AHR activator: 37.0; ssDAF12 agonist: 0.9; LXR ag: 0.3; hcDAF12 ag: 9.6*

What do the screens show for `COc1cc(N=Nc2cccc(S(N)(=O)=O)c2)c2ccccc2c1N`?
hcDAF12 agonist: 9.2*; DAX1 inh-1: 2.9; hgDAF-12 ag: -1.9; DAX1 inh-2: -0.2; AHR activator: 56.8*; ssDAF12 agonist: 0.3; LXR ag: 0.2; hcDAF12 ag: 2.7

What do the screens show for `O=C(NS(=O)(=O)N1CCCC1)C1=C(N2CCCC2)COC1=O`?
hcDAF12 agonist: -1.3; DAX1 inh-1: 1.1; hgDAF-12 ag: 0.6; DAX1 inh-2: 0.0; AHR activator: -1.1; ssDAF12 agonist: -1.3

How did O=C(c1cc(-c2ccccc2Cl)on1)N1CCCC1 do in these assays?
hcDAF12 agonist: 8.6*; DAX1 inh-1: 0.0; hgDAF-12 ag: 12.2*; DAX1 inh-2: 3.0; AHR activator: -8.7; ssDAF12 agonist: 0.9; LXR ag: 1.4; hcDAF12 ag: 11.6*

How did CN[C@H]1C[C@H]2c3[nH]c4ccccc4c3CCN2C(=O)[C@H]1[C@H](C)O do in these assays?
hcDAF12 agonist: 8.1*; DAX1 inh-1: -0.1; hgDAF-12 ag: 3.8; DAX1 inh-2: 1.9; ssDAF12 agonist: 0.1; LXR ag: 0.0; hcDAF12 ag: 2.6

Results for O=C(Nc1cc2c(ccc3ccccc32)oc1=O)C1CCCCC1 ?
hcDAF12 agonist: 7.3*; DAX1 inh-1: -0.5; hgDAF-12 ag: -1.1; DAX1 inh-2: 0.1; AHR activator: 15.2; ssDAF12 agonist: 0.2; LXR ag: -0.2; hcDAF12 ag: 1.4
